# Measurements: PubChem BioAssay AID2544 (Sanford-Burnham Center for Chemical Genomics, 2010)
# In all, about 330,000 compounds went through this assay and about 390 (0.12%) were called active. This excerpt belongs to a sample that is enriched for actives. A number with no mark means an inactive call.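 How the source made its calls: active means inhibition reaching a set limit with compound at 10 µM in the primary screen (cut at about 35% in these data); inactive means the rest.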
# Biological target: Intestinal-type alkaline phosphatase (Homo sapiens) (UniProt P09923)
# Sequence (P09923 whole entry, looked up): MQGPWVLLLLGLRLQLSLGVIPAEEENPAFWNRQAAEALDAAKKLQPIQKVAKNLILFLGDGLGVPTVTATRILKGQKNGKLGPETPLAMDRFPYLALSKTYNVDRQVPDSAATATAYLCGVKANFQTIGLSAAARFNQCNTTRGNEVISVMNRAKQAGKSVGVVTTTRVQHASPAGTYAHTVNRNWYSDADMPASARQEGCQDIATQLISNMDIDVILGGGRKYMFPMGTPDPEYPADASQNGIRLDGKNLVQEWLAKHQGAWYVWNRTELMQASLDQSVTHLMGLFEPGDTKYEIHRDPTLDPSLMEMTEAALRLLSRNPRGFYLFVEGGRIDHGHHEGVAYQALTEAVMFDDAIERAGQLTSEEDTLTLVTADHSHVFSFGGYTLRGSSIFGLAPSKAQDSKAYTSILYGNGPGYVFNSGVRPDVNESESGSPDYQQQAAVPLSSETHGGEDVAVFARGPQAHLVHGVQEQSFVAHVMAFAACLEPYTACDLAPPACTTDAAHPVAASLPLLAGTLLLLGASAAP
# Assay: human IAP inhibitors, primary screen, biochemical, luminescence, uHTS (AID 2544);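 further: plate controls were DMSO wells with enzyme for no effect and no-enzyme buffer wells for full effect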
# Settings: purified IAP, CDP-Star luminescence, 30 min; at 10 µM; stronger effect = higher value
row,SMILES,inhibition
1,COc1nnc(-c2ccc(C)c(S(=O)(=O)N(C)C)c2)c2ccccc12,1.6%
2,Cc1ccc(C(=O)N(CC(=O)NC2CCCC2)c2ccc(F)cc2)s1,-20.5%
3,NS(=O)(=O)c1cccc(NC(=O)COC(=O)/C=C/c2ccco2)c1,5.2%
4,Oc1ccc(CNc2ccccc2O)cc1,-0.8%
5,CCCC(C(=O)NCc1ccco1)N(C(=O)CNS(=O)(=O)c1ccccc1)C1CCCC1 (stereo unspecified),-14.9%
6,COc1cccc(-n2c(=O)c3c(C)c(C(=O)N(C)C)sc3n(CC(=O)NCCc3ccc(OC)c(OC)c3)c2=O)c1,-1.6%
7,Cc1ccc(Cl)c(OCC(=O)N2CCc3ccccc3C2)c1,-20.2%
8,c1ccc(CSCCc2ccncc2)cc1,39.6% (active)
9,CC(=NCc1ccc2c(c1)OCO2)C1=C(O)c2ccccc2C1=O,82.2% (active)
10,CN(Cc1ccccc1Cl)C(=O)C1CCC(=O)N(CCc2cccc(F)c2)C1 (stereo unspecified),-4.4%
11,O=C(CN(C(=O)c1csnn1)c1ccc(Br)cc1)NC1CCCC1,-3.8%
12,CS(=O)(=O)N(CC(=O)N1CCOCC1)c1cccc(Cl)c1Cl,-16.2%
13,Cc1ccc(C(=O)NNC2=Nc3cc([N+](=O)[O-])ccc3OC2)cc1,-72.1%
14,COc1ccc(CCOC2OC(CO)C(OC(=O)/C=C/c3ccc(O)c(OC)c3)C(O[C@H]3O[C@@H](C)[C@H](O)[C@@H](O)[C@H]3O)C2O)cc1O (stereo partly specified),4.7%
15,Cc1ccn2c(=O)c(C(=O)NCCC3=CCCCC3)c(O)nc2c1,6.8%
16,CC(=O)c1ccc(S(=O)(=O)Nc2ccc(-c3ccc4nncn4n3)cc2)cc1,-1.5%
17,COC(=O)CSc1nnc(NC(=O)CCc2ccccc2)s1,-5.1%
18,OCCC#Cc1ccc(CN2CCN(Cc3ccsc3)C(CCO)C2)cc1 (stereo unspecified),12.2%
19,COc1cccc(C(=O)n2ccc(-c3cccs3)n2)c1,0.5%
20,Cc1ccc(CNC(=O)c2cc(-c3ccccc3C)n(CC3CC(c4cccc([N+](=O)[O-])c4)=NO3)n2)cc1 (stereo unspecified),17%
21,CC(C(=O)N1CCc2ccccc21)N(C)CC(=O)Nc1ccc(F)cc1 (stereo unspecified),22.6%
22,CN1CCN(CC(=O)C23CC4CC(CC(C4)C2)C3)CC1,4.5%
23,COC(=O)C(C)Sc1ccc2nnc(-c3cccc(F)c3)n2n1 (stereo unspecified),-8.4%
24,N#Cc1c(-c2ccc(F)cc2)cc(C2CC2)nc1SCC(=O)c1cccs1,10.2%
25,CC#CC[N+](C)(C)CCCCCC,6.2%
26,CCc1ccc(NC(=O)NC(C)c2ccc3c(c2)OCO3)cc1 (stereo unspecified),-18.5%
